# PubChem BioAssay (NCI)
# Compounds without any hit were thinned out: in the full panel of roughly 83,000, 20% have a hit.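 Compound tested at a single concentration for 48 hours in 96-well plates; a percent growth value below 10 was scored as active.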 Values without a mark were called inactive. The source made the active and inactive calls.
# Columns and labels:
# Test in all cases: NCI-60 one-dose screen, 48 h (100 = growth as untreated, 0 = no growth, -100 = all killed)
# Details in all cases: 10 µM unless noted
# EKVX NSCLC = test system: EKVX NSCLC
# SN12C renal = test system: SN12C renal
# UO-31 renal = test system: UO-31 renal
# TK-10 renal = test system: TK-10 renal
# ACHN renal = test system: ACHN renal
# CAKI-1 renal = test system: CAKI-1 renal
# A498 renal = test system: A498 renal
# CCRF-CEM leukemia = test system: CCRF-CEM leukemia
# MOLT-4 leukemia = test system: MOLT-4 leukemia
# SR leukemia = test system: SR leukemia
SMILES,growth (EKVX NSCLC),growth (SN12C renal),growth (UO-31 renal),growth (TK-10 renal),growth (ACHN renal),growth (CAKI-1 renal),growth (A498 renal),growth (CCRF-CEM leukemia),growth (MOLT-4 leukemia),growth (SR leukemia)
Cc1cc2cn3c4cccnc4[nH]c(=O)c3c2cc1C,76.7%,22.5%,58.9%,61.3%,82.1%,75.7%,95.8%,4.5% (active),18.4%,–
O=c1c(O)cccn1CCCNCCCN(CCCn1cccc(O)c1=O)CCCn1cccc(O)c1=O,93%,87%,104%,108%,101%,103%,129%,147%,160%,–
CC(C)c1nc(N(C)S(C)(=O)=O)nc(-c2ccc(F)cc2)c1/C=C/[C@@H](O)C[C@@H](O)CC(=O)O,91.2%,96.2%,75%,107%,97.1%,97.6%,56.2%,104%,109%,–
CC(C)(C)c1ccc(C(O)CCCN2CCC(C(O)(c3ccccc3)c3ccccc3)CC2)cc1 (configuration not stated),28.3%,4.51% (active),-80.9% (active),-81.7% (active),-88.2% (active),1.36% (active),50.3%,-23.6% (active),-13.2% (active),–
Cc1ccsc1/C=C/C1=NCCCN1C,99.5%,95.3%,80%,104%,101%,97.1%,113%,81%,95%,–
CC(C)[C@H]1CC[C@H]2[C@@H](CC[C@H]3[C@](C)(CN)CCC[C@]23C)C1,68.5%,85.9%,70.1%,89.6%,84%,87.6%,81.3%,48.3%,37.2%,–
Cc1c(N(C)CS(=O)(=O)O)c(=O)n(-c2ccccc2)n1C,93.1%,93.9%,79.9%,108%,101%,98.8%,109%,96.9%,83%,–
Oc1ccccc1/C=N\Nc1ccccc1,72.8%,44.9%,15.5%,110%,27.2%,10.8%,82.5%,17.8%,35.3%,–
COc1ccc(-c2c3c(nn2-c2ccc(N)cc2)CCc2cnoc2-3)cc1OC,102%,92.4%,62.1%,88.5%,81.7%,82.1%,85.3%,61.5%,86.4%,–
Cn1cc(-c2csc(-c3c[nH]c4ncccc34)n2)c2cc(Br)cnc21,24.2%,4.21% (active),28.8%,-21.8% (active),29.6%,12.5%,71.7%,68%,76.2%,–
CCC[C@H](N[C@@H](C)C(=O)N1[C@H](C(=O)O)C[C@@H]2CCCC[C@@H]21)C(=O)OCC,111%,101%,77.4%,113%,90.8%,102%,98.9%,105%,115%,–
Cn1cc(-c2csc(-c3cn(C)c4ncccc34)n2)c2cc(Br)cnc21,84.4%,89.4%,100%,115%,95.5%,85.3%,79%,80%,85%,–
CC[C@H](C)C(=O)O[C@H]1C[C@@H](C)C=C2C=C[C@H](C)[C@H](CC[C@@H]3C[C@@H](O)CC(=O)O3)[C@H]21,62.4%,42.5%,74.7%,104%,32.9%,20.7%,-27.9% (active),72.9%,90.8%,–
COc1cc(NC(=O)c2cc3ccccc3cc2O)c(OC)cc1Cl,9.25% (active),10.2%,-25.8% (active),22.6%,3.75% (active),-2.48% (active),25.4%,-17.4% (active),-18.8% (active),1.88% (active)
COC(=O)CCC1=C(C)/C(=C/c2[nH]c(-c3ccc[nH]3)cc2OC)N=C1C,46.4%,34.8%,-50.9% (active),28.1%,8.35% (active),11.1%,66.8%,-23.6% (active),-28.3% (active),-32.1% (active)
Cc1c(C(N)=O)sc2ncn(Cc3ccccc3)c(=O)c12,122%,97.8%,61.7%,87.8%,99.6%,-1.53% (active),121%,138%,114%,92.8%
N#Cc1c(N)[nH]c(S)c1C#N,101%,108%,88.2%,111%,93.6%,98.5%,76.2%,102%,108%,97.8%
O=C(c1ccccc1)c1ccccc1Cl,101%,101%,86.7%,94.6%,112%,109%,86.1%,86.3%,94.2%,94.5%
COc1cccc(CCC2C(=O)CCCC2=O)c1,116%,106%,84.3%,115%,103%,106%,131%,102%,92.1%,99.1%
CCCc1cccc(CCC)c1O,98.9%,107%,98%,116%,115%,93.8%,95.5%,111%,105%,116%
OC(Cc1cccnc1)c1ccccc1 (configuration not stated),113%,99.3%,93.3%,109%,101%,119%,86.5%,80.2%,94.3%,92.6%
CNc1ccc(CSc2ccc(Cl)cc2)cc1,104%,92.2%,58.3%,126%,106%,-3.51% (active),87%,33.3%,61.5%,55.8%
O=[N+]([O-])c1ccc(Oc2cccc(C(F)(F)F)c2)c([N+](=O)[O-])c1,111%,28.2%,28.6%,11.2%,42%,20.2%,97.8%,14.7%,17.1%,5.65% (active)
CCCCCCC(C)(O)c1ccccc1 (configuration not stated),101%,96.7%,80.3%,106%,103%,96.8%,145%,91.9%,106%,97.6%
COc1ccc(COC(C)=O)cc1,113%,124%,97.2%,126%,99.1%,105%,88.7%,86.4%,107%,112%
Fc1ccc(-c2nc(Nc3ccc(-c4nc5ccccc5[nH]4)cc3)nc(N3CCOCC3)n2)cc1,-91.3% (active),-79.5% (active),-87.6% (active),-94.4% (active),-90.6% (active),-93.6% (active),-81.5% (active),-91.5% (active),-91.6% (active),-83.3% (active)
N#Cc1c(N2CCOCC2)nc2sc3cc(Cl)ccc3n2c1=N,91.1%,99.8%,63.3%,160%,98.3%,111%,121%,126%,109%,108%
CCCCCCCCCCCCNc1ncnc2[nH]ncc12,51.2%,80.3%,77.7%,88.2%,83.4%,66.2%,50.4%,68.3%,65.8%,9.74% (active)
COc1cc(C2CC(=O)Nc3c2cc(Br)c2ccccc32)cc(Br)c1OC (configuration not stated),41.7%,54.5%,0.792% (active),-7.53% (active),5.63% (active),3.19% (active),-2.63% (active),11.1%,30.9%,-53.1% (active)
O=C1CC(=O)N(c2ccccc2)O1,108%,94.9%,61.7%,122%,97.4%,94.8%,94.6%,110%,114%,110%
